Giardia FBPA inh: blocks Giardia fructose-bisphosphate aldolase activity. Potency, µM (highest dose often 59.6 µM), inactives show at the highest dose activity, negative = inhibition, usual class: inhibitors. hit rate 0.71% among 290,000. purified Giardia FBPA; also: % is scaled to controls: 0 for no effect and ±100 for the full control effect; nearly all actives have a fitted effect of over 55% in size
Target sequence (A8B2U2 whole entry, looked up): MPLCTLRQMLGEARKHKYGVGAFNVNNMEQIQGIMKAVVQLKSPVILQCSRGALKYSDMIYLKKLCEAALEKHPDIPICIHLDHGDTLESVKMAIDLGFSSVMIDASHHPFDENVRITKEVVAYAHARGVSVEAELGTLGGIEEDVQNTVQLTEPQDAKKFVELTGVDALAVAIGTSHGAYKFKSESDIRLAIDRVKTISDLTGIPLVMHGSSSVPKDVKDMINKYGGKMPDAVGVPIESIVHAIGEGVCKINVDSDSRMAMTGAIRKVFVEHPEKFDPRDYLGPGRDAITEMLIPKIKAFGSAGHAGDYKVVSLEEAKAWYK
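40 nM FBPA preincubated 10 min at RT with compound (up to 57.5 uM final), then substrate plus GAPDH/TPI/NAD/arsenate coupling and diaphorase/resazurin added. Fluorescence read after 20 min at RT, 525/598 nm.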
AmpC inh detg: blocks E. coli AmpC beta-lactamase in detergent assay | P00811 | AmpC hydrolysis of nitrocefin, absorbance 480 nm, 0.01% Triton | Potency, µM (series often up to 114 µM), without a hit: top-dose activity change, negative = inhibition, actives largely listed as inhibitors | hit rate 0.041% among 370,000 | AID 485294;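 also: 0% = no-compound wells and -100% = no-enzyme wells; nearly all actives have a fitted effect of over 25% in size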
Target sequence (P00811 whole entry, looked up): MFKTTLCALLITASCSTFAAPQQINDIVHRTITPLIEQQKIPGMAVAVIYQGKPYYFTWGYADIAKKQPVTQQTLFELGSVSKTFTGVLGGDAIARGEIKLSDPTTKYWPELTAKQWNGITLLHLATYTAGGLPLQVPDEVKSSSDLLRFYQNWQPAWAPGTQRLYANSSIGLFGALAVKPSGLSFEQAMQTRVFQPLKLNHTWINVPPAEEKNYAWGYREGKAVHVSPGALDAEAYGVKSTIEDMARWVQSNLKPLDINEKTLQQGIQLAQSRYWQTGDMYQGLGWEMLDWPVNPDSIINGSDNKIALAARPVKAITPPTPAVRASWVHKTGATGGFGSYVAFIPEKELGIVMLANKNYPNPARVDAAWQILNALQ
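AmpC (5.3 nM in the dispensed reagent) in 20 mM phosphate pH 7.0 with 0.01% (detergent screen) or 0.0001% Triton X-100 was preincubated with compounds for 15 min at room temperature. Nitrocefin was then added from an 800 uM solution, and hydrolysis was followed at 480 nm.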
AmpC inh no detg: blocks E. coli AmpC beta-lactamase in detergent-free assay. AmpC nitrocefin hydrolysis, absorbance 480 nm, 0.0001% Triton. Potency, µM (top dose mostly 57.1 µM), for the others: top-dose activity change, negative = inhibition, actives largely listed as inhibitors. hit rate 0.52% among 330,000;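 also: plate controls were no compound for no effect and no enzyme for full effect; nearly all actives have a fitted effect of over 20% in size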
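AmpC (5.3 nM in the dispensed reagent) in 20 mM phosphate pH 7.0 with 0.01% (detergent screen) or 0.0001% Triton X-100 was preincubated with compounds for 15 min at room temperature. Nitrocefin was then added from an 800 uM solution, and hydrolysis was followed at 480 nm.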
SARS PLpro yeast: SARS-CoV PLP inhibition in yeast; S. cerevisiae expressing SARS-CoV PLpro, growth rescue; Potency, µM (top dose mostly 32.9 µM), inactives show at the top dose activity, positive = growth rescue, actives largely listed as activators; hit rate 0.19% among 330,000; AID 485353; calls by dose curve; also: 0% is about no effect; nearly all actives have a fitted effect of over 55% in size
Numbers without * were called inactive; ? = inconclusive; nt = no result given; [ ] = dose if it differs, or a comment. A selection: hits, their analogues and other compounds. The true share with any hit is near 1.1%. Unless noted, calls follow the shape of the dose curve; as a rule, active = well fitted curve in the direction sought with a large enough effect; inconclusive = small, poorly fitted or top-dose-only effect, or another doubt; inactive = no such curve, though single readings can be large; an effect the other way counts as inactive or inconclusive. Potency is read from the fitted curve at half-maximal effect.

SMILES	Giardia FBPA inh	AmpC inh detg	AmpC inh no detg	SARS PLpro yeast
COc1ccc(NC(=O)Nc2ccc3c(c2)CCC3)c(OC)c1	6.1%	?	21.1%[2.29 µM]	5.1%
Cc1ccc(NC(=O)Cn2ncc(Cl)c(Cl)c2=O)cc1S(=O)(=O)N1CCCCC1	nt	-1.6%	3.98µM*	2.4%
COc1ccc(Cl)cc1C(=O)NNC(=O)c1[nH]c(C)c(C(C)=O)c1C	nt	nt	10µM*	14.2%
COC(=O)c1scc(-c2ccc(C)cc2)c1S(=O)(=O)N1CCN(c2cccc(OC)c2)CC1	nt	35.8%	nt	nt
Cc1ccc2sc(NNC(=O)c3cc(=O)c4ccccc4o3)nc2c1C	22.3µM*	5.8%	-46.6%	-6.5%
O=C(Nc1ccc(NC(=O)c2cccs2)cc1)c1ccc(Br)o1	-10.5%	-2.1%	-44.2%	-0.9%
N#Cc1cn(CCCOc2ccccc2)c2ccccc12	0.6%	2.2%	-19.3%	-21.6%
CCc1ccc(Nc2n[n+](-c3ccccc3)c(-c3ccc(SC)cc3)s2)cc1	-25.4%	?	44.4%	-2.2%
Cc1cc(C)c(S(=O)(=O)/N=C2\C=C(NS(=O)(=O)c3ccccc3)C(=O)c3ccccc32)c(C)c1	?	-1.6%	-52.9%	-0.4%
O=C(CCCc1ccccc1)NC1CC(=O)N(c2ccc(Cl)cc2)C1 (configuration not stated)	nt	1.6%	nt	nt
Cc1ccccc1C(=O)OC1OC(=O)C(Cl)=C1Nc1ccc(C(=O)O)cc1 (configuration not stated)	-3.2%	1.26µM*	1.12µM*	-0.7%
CCCCC1CCC(C(=O)N2CC(=O)Nc3ccc(Cl)cc3C2c2ccc(F)cc2)CC1 (configuration not stated)	nt	6.7%	nt	nt
CCNc1oc(COc2cccc(C)c2)nc1C#N	-0.7%	?	-6.0%	-3.9%
CC(=O)Nc1ccc(NC(=O)Nc2ccc3c(c2)N(C)C(=O)CS3)cc1	18.2%	2.4%	-47.6%	-0.2%
COc1ccc(CNc2nc(-c3ccc(C(=O)N(C)C)cc3)nc3ccccc23)c(OC)c1	-14.2%	nt	nt	nt
COc1cccc([C@@H]2Oc3ccc(OC)cc3C(=O)[C@H]2OC(=O)NCCc2ccc(OC)c(OC)c2)c1	3.1%	nt	nt	nt
COC(=O)c1ccccc1S(=O)(=O)N1CCc2nc(-c3ccccc3)c3c(c2C1)CO[C@@H](C)C3	1.3%[12.9 µM]	nt	nt	nt
O=C(CN1C(=O)CCSc2ccccc21)N1CCC2(CC1)OCCO2	-1.7%	3.2%	0.282µM*	1.3%
O=C1C(Cl)=C(N2CCCCC2)C(=O)C(Cl)=C1c1cnc(N2CCCCC2)s1	7.06µM*	-6.7%	-51.8%	-6.2%
O=C(O)c1cccc(Cl)n1	-24.0%	-0.1%	-2.3%	-0.7%
Cc1ccc(Cl)cc1N1CCN(S(=O)(=O)c2ccc3c(c2)NC(=O)C(C)C(=O)N3)CC1 (configuration not stated)	11.4%	-5.1%	11.2µM*	0.0%
CCOc1ccc(C(=O)NC(=S)Nc2ccc(NC(=O)CC)cc2)cc1[N+](=O)[O-]	-15.5%	?	-10.8%	-9.1%
Cc1cccc(-c2n[nH]c(=S)n2Cc2ccccc2)c1	7.8%	-1.3%	-7.3%	8.91µM*
CCc1ccc(NC(=O)N2c3ccccc3Sc3ccccc32)cc1	nt	10.8%	nt	nt
CCC[C@@H]1CC2=CC(=O)CC[C@]2(C)[C@H]2CC[C@@]3(C)[C@@H](CC[C@@]34CCC(=O)O4)[C@H]12	-2.2%	nt	nt	nt
SMILES	Giardia FBPA inh	AmpC inh detg	AmpC inh no detg	SARS PLpro yeast
O=C(CN1C(=O)NC2(CCCC2)C1=O)Nc1cc(C(F)(F)F)ccc1N1CCCCC1	nt	?	35.5µM*	-4.4%
Oc1ccc(-c2nc3ccccn3c2NCc2ccc3c(c2)OCO3)cc1	-9.6%	0.1%	-20.9%	-2.2%
COc1ccc(S(=O)(=O)Nc2cc(SCC(=O)O)c(O)c3ccccc23)cc1	7.94µM*	-5.8%	-35.3%	-10.5%
Nc1nn(S(=O)(=O)c2cccc3nsnc23)cc1-c1ccc(Br)cc1	-1.0%	?	20µM*	-6.3%
N#Cc1c(SCC(=O)Nc2nc3ccc(Br)cc3s2)sc2c(O)cc(=O)[nH]c12	-6.2%	3.5%	25.1µM*	-5.2%
CCC(=O)NC(=S)NNC(=O)c1ccc(OC)cc1	-6.9%	56.2µM*	-44.5%	-3.4%
Cc1ccc2ccc(C(Nc3ccccn3)c3ccccc3)c(O)c2n1 (configuration not stated)	-23.3%	?	-21.7%	11.2µM*
CCOC(=O)c1ccc(NC(=O)CCCn2nc(C)c3sc4ccccc4c3c2=O)cc1	nt	1.2%	nt	nt
Cc1cc(C2=NNC(=NC3CC3)SC2)c(C)n1Cc1ccco1	-2.8%	1.8%	12.7%	10µM*
CCCCCC(=O)NC(=S)Nc1ccc(N2CCOCC2)cc1	-7.0%	-5.3%	-37.4%	12.6µM*
CCCCc1nc2c(c3c1C[C@H](C)OC3)CN(S(=O)(=O)CCCC)CC2	4.7%[12.9 µM]	nt	nt	nt
COc1ccc(Nc2nc(-c3sc(NC(C)=O)nc3C)cs2)cc1	-19.9%	?	17.4%	3.16µM*
COc1cccc(-c2ccc3ncnc(NCc4cccc(F)c4)c3c2)c1	nt	?	-4.6%	8.91µM*
COc1cc(C(=O)NC(=S)Nc2ccccc2N2CCOCC2)cc(OC)c1OC	nt	-2.9%	15.8µM*	-8.5%
O=C(Nc1cc(C(F)(F)F)cc(C(F)(F)F)c1)c1cc(Cl)ccc1O	-15.4%	nt	nt	nt
CC[C@H](C)[C@H](NC(=O)[C@H](CCC(=O)O)NC(=O)[C@@H](N)CO)C(=O)N[C@@H](CCC(N)=O)C(=O)N[C@@H](CC(C)C)C(=O)N[C@@H](CCSC)C(=O)N[C@@H](Cc1cnc[nH]1)C(=O)N[C@@H](CC(N)=O)C(=O)N[C@@H](CC(C)C)C(=O)NCC(=O)N[C@@H](CCCCN)C(=O)N[C@@H](Cc1cnc[nH]1)C(=O)N[C@@H](CC(C)C)C(=O)N[C@@H](CC(N)=O)C(=O)N[C@@H](CO)C(=O)N[C@@H](CCSC)C(=O)N[C@@H](CCC(=O)O)C(=O)N[C@@H](CCCNC(=N)N)C(=O)N[C@H](C(=O)N[C@@H](CCC(=O)O)C(=O)N[C@@H](Cc1c[nH]c2ccccc12)C(=O)N[C@@H](CC(C)C)C(=O)N[C@@H](CCCNC(=N)N)C(=O)N[C@@H](CCCCN)C(=O)N[C@@H](CCCCN)C(=O)N[C@@H](CC(C)C)C(=O)N[C@@H](CCC(N)=O)C(=O)N[C@@H](CC(=O)O)C(=O)N[C@H](C(=O)N[C@@H](Cc1cnc[nH]1)C(=O)N[C@@H](CC(N)=O)C(=O)N[C@@H](Cc1ccccc1)C(=O)O)C(C)C)C(C)C	-9.5%	nt	nt	nt
CC(CC(C)(C)C)CP(=O)(O)CC(C)CC(C)(C)C (configuration not stated)	14.4%	nt	nt	nt
CCCCS(=O)(=O)N1CCc2nc(-c3ccccc3)c3c(c2C1)CO[C@@H](C)C3	9.1%[12.9 µM]	nt	nt	nt
CCCCn1cc(S(=O)(=O)c2ccc(CC)cc2)c(=O)c2cc(F)c(N3CCCC(C)C3)cc21 (configuration not stated)	nt	-6.3%	nt	nt
Cc1ccc(Cl)cc1NC1=C/C(=N\S(=O)(=O)c2cccs2)c2ccccc2C1=O	0.281µM*	-1.7%	-40.0%	-21.6%
Cn1c(=O)c2c(SCc3c(F)cccc3Cl)nc(CC(C)(C)C)nc2n(C)c1=O	-2.9%	-3.5%	3.55µM*	11.7%
C/C(=N\NC(=O)c1cc(-c2cccc(OC(C)C)c2)nc2ccccc12)c1cccnc1	-4.5%	?	-25.4%	6.3%
CCCSc1nc(-c2ccccc2)[nH]c1S(=O)(=O)c1ccc(C)cc1	nt	-2.8%	nt	nt
CC1CCN(S(=O)(=O)c2ccc(C(=O)Nc3nnc(-c4ccco4)o3)cc2)CC1	-28.8%	-4.1%	-31.8%	-3.0%
COc1ccccc1OCCCn1cc(C#N)c2ccccc21	19.9µM*	-8.6%	0.7%	-6.6%

High-throughput results (PubChem)
